{
  "source": "paper PMC4336329",
  "about": "(PLoS ONE, 2015)",
  "note": "In all, about 310,000 compounds went through this assay and about 14,000 (4.5%) showed an effect of 50% or more. The effect is printed as a negative number. The entries come from a sample that favours strong results as a whole.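 Further: peak tail current of the secondary pulse compared with the same well before compound.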",
  "data": [
    {"biological_target": "human ether-à-go-go-related gene (hERG) potassium channel (human, UniProt Q12809)", "sequence (Q12809 whole entry, looked up)": "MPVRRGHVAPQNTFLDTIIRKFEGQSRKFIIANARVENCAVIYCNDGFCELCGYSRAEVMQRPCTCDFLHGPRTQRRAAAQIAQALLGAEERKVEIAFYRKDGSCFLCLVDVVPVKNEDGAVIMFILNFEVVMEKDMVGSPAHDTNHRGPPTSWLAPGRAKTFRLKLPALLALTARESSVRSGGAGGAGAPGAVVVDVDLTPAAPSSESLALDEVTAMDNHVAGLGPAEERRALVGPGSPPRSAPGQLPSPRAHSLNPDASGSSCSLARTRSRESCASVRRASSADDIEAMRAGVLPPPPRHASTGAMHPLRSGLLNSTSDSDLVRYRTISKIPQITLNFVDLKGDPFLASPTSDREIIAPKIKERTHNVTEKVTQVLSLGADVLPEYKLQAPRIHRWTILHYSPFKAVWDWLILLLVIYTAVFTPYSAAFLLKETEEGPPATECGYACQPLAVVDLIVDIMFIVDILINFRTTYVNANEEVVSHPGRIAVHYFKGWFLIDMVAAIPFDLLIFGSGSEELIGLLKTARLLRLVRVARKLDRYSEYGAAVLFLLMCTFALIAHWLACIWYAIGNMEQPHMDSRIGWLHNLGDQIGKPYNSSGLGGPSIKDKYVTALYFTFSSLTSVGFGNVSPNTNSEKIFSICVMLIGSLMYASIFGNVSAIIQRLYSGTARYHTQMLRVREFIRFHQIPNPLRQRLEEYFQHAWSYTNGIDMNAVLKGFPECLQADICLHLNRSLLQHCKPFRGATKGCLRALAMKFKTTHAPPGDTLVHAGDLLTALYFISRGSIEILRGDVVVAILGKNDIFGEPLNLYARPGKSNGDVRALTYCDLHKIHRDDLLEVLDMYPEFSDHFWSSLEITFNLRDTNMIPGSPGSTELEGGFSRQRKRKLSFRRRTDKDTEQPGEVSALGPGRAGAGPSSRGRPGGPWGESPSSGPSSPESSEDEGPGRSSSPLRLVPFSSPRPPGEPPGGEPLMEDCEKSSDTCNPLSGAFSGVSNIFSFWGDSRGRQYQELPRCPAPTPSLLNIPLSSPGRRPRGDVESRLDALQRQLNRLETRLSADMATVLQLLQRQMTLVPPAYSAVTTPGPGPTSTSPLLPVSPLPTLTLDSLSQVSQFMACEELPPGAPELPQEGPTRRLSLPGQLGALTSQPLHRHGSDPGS", "test": "primary screen, population patch clamp on CHO cells stably expressing hERG; higher = less effect of the substance", "units": {"hERG current change (%, negative = inhibition) at 10uM": "%"}, "values": [
      {"smiles": "O=C(O)C12C3CCCC1C32c1ccccc1", "note": "(centres unmarked)", "hERG current change (%, negative = inhibition) at 10uM": 21.7},
      {"smiles": "O=C(CSc1ccccc1)Nc1ccc(N2CCOCC2)c(F)c1", "hERG current change (%, negative = inhibition) at 10uM": 11.8},
      {"smiles": "COC(=O)C1=C(C)NC2=C(C(=O)c3ccccc32)C1c1cccc(OC)c1", "note": "(centres unmarked)", "hERG current change (%, negative = inhibition) at 10uM": 4.97},
      {"smiles": "COc1cc(-c2nc(=S)[nH][nH]2)cc(OC)c1OC", "hERG current change (%, negative = inhibition) at 10uM": 5.94},
      {"smiles": "COc1ccc(C(=O)CC(=O)C(=O)Nc2ccc(OC)c(Cl)c2)cc1", "hERG current change (%, negative = inhibition) at 10uM": 12.9},
      {"smiles": "O=C(c1cc(F)ccc1F)C1CCCN(Cc2cc(Cl)ccc2O)C1", "note": "(centres unmarked)", "hERG current change (%, negative = inhibition) at 10uM": 0.916},
      {"smiles": "Cl.Clc1ccc(OCc2nnc(SCCN3CCCCC3)n2Cc2ccco2)cc1", "hERG current change (%, negative = inhibition) at 10uM": -75.9},
      {"smiles": "COc1ccc(N2CCN(C(=O)CCNC(=O)Cn3ccc4ccccc4c3=O)CC2)cc1", "hERG current change (%, negative = inhibition) at 10uM": -8.61},
      {"smiles": "CCN(CC)CC(=O)Nc1c2c(nc3ccccc13)N(C)CC2.O=C(O)C(=O)O", "hERG current change (%, negative = inhibition) at 10uM": 16.5},
      {"smiles": "c1ccc(-c2nn3c(Cn4nnc5ccccc54)nnc3s2)nc1", "hERG current change (%, negative = inhibition) at 10uM": -14.4},
      {"smiles": "Cc1ccc(Cn2ccc(NC(=O)c3cc(CC(C)C)on3)n2)cc1", "hERG current change (%, negative = inhibition) at 10uM": -8.08},
      {"smiles": "COc1ccc(-c2[nH]ncc2CN2CCC(OCc3ccccn3)CC2)c(F)c1", "hERG current change (%, negative = inhibition) at 10uM": -31.1},
      {"smiles": "CCOc1ccc(N(CC(=O)NCC2CCCO2)C(=O)CCC(=O)Nc2nccs2)cc1", "note": "(centres unmarked)", "hERG current change (%, negative = inhibition) at 10uM": 2.69},
      {"smiles": "Cc1cc(C)nc(-n2nc(C)cc2NC(=O)CN2CCCC2)n1", "hERG current change (%, negative = inhibition) at 10uM": -34.1},
      {"smiles": "O=C(COC(=O)C12CC3CC(CC(C3)C1)C2)Nc1ccc([N+](=O)[O-])cc1Br", "hERG current change (%, negative = inhibition) at 10uM": 8.64},
      {"smiles": "COc1ccccc1NC(=S)N(Cc1ccco1)Cc1cc2ccc(C)c(C)c2[nH]c1=O", "hERG current change (%, negative = inhibition) at 10uM": -8.05},
      {"smiles": "C=CCn1c(=N)c(C(=O)NCCCOC)cc2c(=O)n3cccc(C)c3nc21", "hERG current change (%, negative = inhibition) at 10uM": -73.5},
      {"smiles": "Cc1cc(C(=O)COC(=O)C2=NNC(=O)CC2)c(C)n1-c1ccc(OC(F)F)cc1", "hERG current change (%, negative = inhibition) at 10uM": -48.4},
      {"smiles": "COC(=O)c1cc2c(N)c(C(=O)c3ccc(Cl)cc3)sc2nc1C(OC)OC", "hERG current change (%, negative = inhibition) at 10uM": -69.6},
      {"smiles": "CCOC(=O)/C=C/C(=O)Nc1ccc(S(=O)(=O)N(C)c2ccccc2)cc1", "hERG current change (%, negative = inhibition) at 10uM": -2.23},
      {"smiles": "CN1CCc2cc3c(cc2[C@H]1[C@@H]1OC(=O)c2c1ccc1c2OCO1)OCO3", "hERG current change (%, negative = inhibition) at 10uM": 7.02},
      {"smiles": "CCN(CC)Cc1c(C(=O)N/N=C(\\C)c2ccncc2)nnn1-c1nonc1N", "hERG current change (%, negative = inhibition) at 10uM": -80.3},
      {"smiles": "C/C(=N/NC(=O)c1ccco1)c1cccc(NC(=O)c2ccc(C)o2)c1", "hERG current change (%, negative = inhibition) at 10uM": -45.4},
      {"smiles": "COc1ccc(-c2[nH]ncc2CN(C)Cc2cnccn2)c(OC)c1", "hERG current change (%, negative = inhibition) at 10uM": 14},
      {"smiles": "COc1ccc(NC(=O)CC(C)CC(=O)NCc2ccc(F)cc2)c(OC)c1", "note": "(centres unmarked)", "hERG current change (%, negative = inhibition) at 10uM": -4.08},
      {"smiles": "c1ccc2[nH]c(CSc3nccs3)nc2c1", "hERG current change (%, negative = inhibition) at 10uM": -6.76},
      {"smiles": "O=S(=O)(c1ccc(Cl)cc1)N1CCC(n2cnc3cc(C(F)(F)F)ccc32)CC1", "hERG current change (%, negative = inhibition) at 10uM": -78.4},
      {"smiles": "O=C(OCC(=O)N1CCN(C(=O)c2ccco2)CC1)c1cc(-c2ccc(Cl)c(Cl)c2Cl)nc2ccccc12", "hERG current change (%, negative = inhibition) at 10uM": 2.88},
      {"smiles": "O=C(CS(=O)(=O)c1cn(CC(=O)N2CCOCC2)c2ccccc12)Nc1ccccc1", "hERG current change (%, negative = inhibition) at 10uM": 8.09},
      {"smiles": "CCN1CCN(CC(O)COCC2COc3ccccc3O2)CC1.Cl", "note": "(centres unmarked)", "hERG current change (%, negative = inhibition) at 10uM": -4.69},
      {"smiles": "Cc1ccc(NC(=O)C(C)SCc2nc3sc(C)c(C)c3c(=O)[nH]2)nc1", "note": "(centres unmarked)", "hERG current change (%, negative = inhibition) at 10uM": -10.7},
      {"smiles": "OCC1(CCc2ccccc2)CCN(Cc2cccn2-c2cccnc2)CC1", "hERG current change (%, negative = inhibition) at 10uM": -49.4},
      {"smiles": "O=c1c2ccccc2oc2nc(-c3ccco3)n(Cc3ccccc3)c(=O)c12", "hERG current change (%, negative = inhibition) at 10uM": -9.22},
      {"smiles": "N#Cc1nc(-c2ccccc2)oc1NCCCn1ccnc1", "hERG current change (%, negative = inhibition) at 10uM": -27.5},
      {"smiles": "COc1ccc(CNC(=O)C2COc3ccccc3O2)c(OC)c1", "note": "(centres unmarked)", "hERG current change (%, negative = inhibition) at 10uM": -26.4},
      {"smiles": "CCOc1ccc(Cc2nc(C)c(CC(=O)N3CCOCC3)c(=O)[nH]2)cc1", "hERG current change (%, negative = inhibition) at 10uM": 8.37},
      {"smiles": "Cc1cc(N2CCCCC2)n2nc(C)c(-c3ccccc3)c2n1", "hERG current change (%, negative = inhibition) at 10uM": 13.3},
      {"smiles": "Cc1ccc(NC(=O)N(CCCN2CCOCC2)Cc2cccnc2)cc1C", "hERG current change (%, negative = inhibition) at 10uM": -10.8},
      {"smiles": "O=C(NCC(=O)N1CC=C(c2ccccc2)CC1)c1ccco1", "hERG current change (%, negative = inhibition) at 10uM": -78.4},
      {"smiles": "CCN(CC)C(=O)c1cccc(NC(=O)c2ccc3c(=O)n4c(nc3c2)CCC4)c1", "hERG current change (%, negative = inhibition) at 10uM": -10.7},
      {"smiles": "N#Cc1c2c(nc(N)c1-c1ccccc1)CCCCC2", "hERG current change (%, negative = inhibition) at 10uM": 7.02},
      {"smiles": "O=c1[nH]c2ccccc2cc1CN(CC1CCCO1)S(=O)(=O)c1ccc(Cl)cc1", "note": "(centres unmarked)", "hERG current change (%, negative = inhibition) at 10uM": -75.1},
      {"smiles": "COc1ccc(-n2c(CN3CCOCC3)nc3ccc([N+](=O)[O-])cc3c2=O)c(OC)c1", "hERG current change (%, negative = inhibition) at 10uM": -3.17},
      {"smiles": "CC1(c2ccccc2Cl)NC(=O)N(CC(=O)N2CCN(S(=O)(=O)c3ccccc3)CC2)C1=O", "note": "(centres unmarked)", "hERG current change (%, negative = inhibition) at 10uM": 7.55}
    ]}
  ]
}
